{"source": "paper PMC7826789", "about": "(International Journal of Molecular Sciences, 2021);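 also: KINOMEscan scanMAX binding as percent activity remaining versus control; lower means stronger binding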", "data": [{"test_system": "MAP3K2", "details": "Compound Concentration (nM):1000", "units": {"Percent Control": "%"}, "values": [{"smiles": "Cl.O=S1CCN(Cc2ccc(-c3ccc4ncnc(Nc5ccc(OCc6ccccc6)c(F)c5)c4c3)o2)CC1", "note": "[GW576924A]", "Percent Control": 100}, {"smiles": "COc1ccc2[nH]c3c4[nH]c5ccc(OC)cc5c4c4c(c3c2c1)C(=O)NC4=O", "note": "[GW296115X]", "Percent Control": 85}, {"smiles": "COc1cc2ncnc(Nc3ccc4c(cnn4Cc4ccccc4)c3)c2cc1OC.Cl", "note": "[GW282449A]", "Percent Control": 100}, {"smiles": "COc1cc(C=NNc2ncnc3c2cnn3-c2ccccc2)ccc1O", "note": "[GW513184X]", "Percent Control": 99}, {"smiles": "COc1ccccc1-c1cc(/C=C2\\C(=O)Nc3ncc(Br)cc32)cc(Br)c1O", "note": "[GW442130X]", "Percent Control": 100}, {"smiles": "CN1CCN(C(=O)c2ccc(NC(=O)Nc3ccc(N(C)c4ccnc(Nc5ccc(CS(C)(=O)=O)cc5)n4)cc3)cc2)CC1.Cl", "note": "[GW830263A]", "Percent Control": 38}, {"smiles": "O=C1Nc2ccc(C(=O)c3ccco3)cc2C1=Cc1cc(Cl)c(O)c(Cl)c1", "note": "[GW406108X]", "Percent Control": 96}, {"smiles": "COc1cc(/C=N/Nc2ncnc3[nH]ncc23)ccc1O", "note": "[GW578748X]", "Percent Control": 67}, {"smiles": "Cc1cc(O)cc(C)c1/C=C/c1cncc(C(N)=O)c1", "note": "[GW435821X]", "Percent Control": 79}, {"smiles": "CCS(=O)(=O)c1ccc(OC)c(Nc2ncc(-c3cccc(F)c3)o2)c1", "note": "[GW621970X]", "Percent Control": 100}, {"smiles": "Cl.O=C(Nc1ccc(Oc2ccc3[nH]c(NC(=O)c4ccco4)nc3c2)cc1)Nc1cc(C(F)(F)F)ccc1F", "note": "[GW683134A]", "Percent Control": 100}, {"smiles": "Nc1ncnc2occ(-c3ccc(NC(=O)Nc4cc(C(F)(F)F)ccc4F)cc3)c12", "note": "[GW770249X]", "Percent Control": 91}]}]}
